# Most compounds without a hit are left out; they make up all but 8% or so of the library.
# KB-3-1 cytotox = kills parental KB-3-1 adenocarcinoma cells; Potency, µM (series often up to 46.1 µM), hits mostly cytotoxic; KB-3-1 viability, CellTiter-Glo ATP luminescence, 72 h; actives 1.4% (n = 400,000); also: % is scaled to controls: 0 for no effect and ±100 for the full control effect; nearly all actives have a fitted effect of over 60% in size
#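 Screening of KB-3-1 cells (DMEM, 10% FBS, phenol-red free) ran from lowest to highest compound concentration; after 72 h at 37 °C viability was read luminescently and curves fitted.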
# MCF10A rereplic = induces DNA re-replication in MCF 10a normal breast cells | MCF 10A DNA re-replication, Hoechst nuclear intensity, 48 h | Potency, µM (series often up to 46.1 µM), for the others: at the top dose activity, positive = re-replication, hits mostly activators | actives 2.9% (n = 350,000); also: % of control where 0% means no effect; nearly all actives have a fitted effect of over 50% in size
# HT1080 IDH1KD tx = toxicity to HT-1080 IDH1 knockdown cells (counter line); HT-1080 IDH1 knockdown viability, ATP luminescence, 48 h; Potency, µM (doses to about 46.1 µM), for inactives: top-dose activity, negative = toxicity, usual class: cytotoxic; actives 2% (n = 360,000);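 also: 0% = DMSO wells and -100% = cell-free medium wells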
#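 HT-1080-IDH1KD cells (IDH1 knocked down), 750/well in RPMI with 5% FBS, treated with compound 48 h at 37 degrees C. Viability by CellTiter-Glo luminescence, normalised to DMSO and no-cell wells; concentration-response curves classed.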
# HT1080NT lethal = kills 2HG-producing HT-1080-NT fibrosarcoma cells; Potency, µM (titrated, usually from 46.1 µM), inactives show at the top dose activity, negative = less viability, usual class: cytotoxic; AID 686970; actives 1.6% (n = 360,000); HT-1080-NT fibrosarcoma viability, CellTiter-Glo ATP luminescence, 48 h;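 also: NT is the 2HG producing partner of a matched IDH1 knockdown line; 0% = DMSO-treated cells and -100% = media-only wells without cells; nearly all actives have a fitted effect of over 55% in size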
#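 Compounds were tested in concentration-response format on HT-1080-NT cells for 48 hours at 37 degrees C. Cell viability came from CellTiter-Glo luminescence; curves were classified by r2, response magnitude and activity.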
# SW480 rereplic = inducers of DNA re-replication in SW480 colon cancer cells. Potency, µM (top dose mostly 46.1 µM), inactives show at the highest dose re-replication activation, usual class: activators. actives 1.8% (n = 340,000). SW480 DNA re-replication, Hoechst DNA content imaging, 48 h; also: % of control where 0% means no effect; nearly all actives have a fitted effect of over 55% in size
#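 Image-based read-out: total Hoechst fluorescence of nuclei (405 nm excitation, 500-530 nm emission), with hits raising the fraction of high-intensity nuclei. SW480 colon cells incubated 48 hr with compounds at 37 C.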
# KB-V1 cytotox = kills drug-selected multidrug resistant KB-V1 cells; KB-V1 MDR cells viability, CellTiter-Glo, 72 h; AID 1347076; actives 3.4% (n = 400,000); Potency, µM (series often up to 46.1 µM), most hits filed as cytotoxic; also: % is scaled to controls: 0 for no effect and ±100 for the full control effect; nearly all actives have a fitted effect of over 60% in size
#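 KB-V1, DMEM (no phenol red) + 10% FBS; cpd pin-transferred, titration series; 72 h, 37 degrees C; CellTiter-Glo, luminescence. Data normalized, curve-fit.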
# Active calls of the source: *; i = inactive; ? = inconclusive; . = no result shown; ! = not active in a repeat; [ ] = another dose, or the depositor's remark. Calls follow the shape of the dose curve; as a rule, active = well fitted curve in the direction sought with a large enough effect; inconclusive = small, poorly fitted or top-dose-only effect, or another doubt; inactive = no such curve, though single readings can be large; an effect the other way counts as inactive or inconclusive. Potency is read from the fitted curve at half-maximal effect.
SMILES,KB-3-1 cytotox,MCF10A rereplic,HT1080 IDH1KD tx,HT1080NT lethal,SW480 rereplic,KB-V1 cytotox
COc1cc(-c2noc(CCCC(=O)Nc3cccnc3)n2)cc(OC)c1OC,i,3.4%,5.0%,-0.6%,3.1%,?
COc1cccc(CNC(=O)Cn2c(SCC(=O)Nc3ccc(C)c(C)c3)nc3ccccc32)c1,i,.,.,.,.,?
Cc1ccc(S(=O)(=O)c2c(N)n(Cc3ccco3)c3nc4ccccc4nc23)cc1C,?,14.6µM*,?,?,?,23.1µM*
CC(=O)CSc1nc(N)c(C#N)c(-c2cccs2)c1C#N,i,?,?,-24.0%,0.3%,18.4µM*
CCN(CC)CCN1c2ccccc2Sc2ccc3ccccc3c21,i,?,?,?,18.4µM*,i
N#C/C(=C/c1cn(Cc2ccc(F)cc2)c2ccccc12)C(=O)Nc1cccc(Cl)c1,i,.,.,.,.,?
COc1ccc(OCC(=O)N/N=C/c2ccc(O[C@@H]3O[C@H](CO)[C@@H](O)[C@H](O)[C@H]3O)cc2)cc1,3.66µM*,5.1%,1.64µM*,?,0.4%,i
Cc1ccc(/C=N/NC(=O)c2ccc3c(c2)OCCO3)s1,20.6µM*,?,13µM*,?,16.4µM*,?
Cc1cnccc1CN(C)Cc1nc(Cc2ccccc2Cl)no1,20.6µM*,0.1%,-28.7%,?,-4.4%,9.2µM*
Cc1cc(/C=C2/C(=O)N(C)C(=S)N2C)ccc1N1CCCC1,i,0.8%,-7.3%,-3.9%,-7.3%,?
Cc1ccccc1CS(=O)(=O)c1cnc2ccccc2n1,i,18.4µM*,?,23.1µM*,?,?
COc1ccc(CCNC(=O)c2nnn(-c3cccc(C)c3)c2N)cc1OC,i,?,0.6%,9.3%,0.4%,9.2µM*
CC(=O)Nc1ccccc1,i,1.3%,16.5%,15.0%,-8.3%,i
O=C(NCCCN1CCOCC1)c1ccc(N2CCOCC2)c([N+](=O)[O-])c1,.,6.2%,2.1%,5.5%,-12.2%,.
Cc1ccc(NS(=O)(=O)c2ccc(OCC(=O)Nc3cccc([N+](=O)[O-])c3)c(C)c2)cc1,i,?,12.6µM*,?,14.0%,i
CC(C)C1(C)NC(c2ccc3c(c2)OCO3)=CC(c2ccccc2O)N1 (stereo not given),i,.,.,.,.,i
COc1ccc(Cl)cc1NC(=O)CN(C)C(=O)CN1C(=O)NC2(CCCC2)C1=O,i,-0.4%,-2.7%,0.9%,0.3%,i
Cc1ccsc1/C=N/NC(=O)c1ccc2c(c1)OCCO2,i,-0.7%,-12.7%,-6.0%,-79.2%,i
CCCN1CCN(CCCNC(=O)Cn2c(-c3cccs3)cc3cc(Cl)ccc32)CC1,i,.,.,.,.,i
CN1C(=O)C(CC(=O)Nc2ccc(F)cc2)N(CCCc2ccccc2)C1=S (stereo not given),?,15.4%,?,20.6µM*,?,?
Fc1ccccc1-c1nc(N2CCN(c3cccc(Cl)c3)CC2)c2ccccc2n1,?,.,.,.,.,i
O=C(C[N+]12CCCc3cccc(c31)CCC2)c1ccc(Cl)c2ccccc12,i,.,.,.,.,i
CCOC(=O)N1CCN(CCCc2ccccc2)CC1,i,4.9%,1.9%,15.0%,6.2%,i
Cc1cccc(NC(=O)c2ccc(-n3c(C)nnc3C)cc2)c1,i,.,.,.,.,i
Cc1ccc2[nH]c(=O)c(CN(CCCO)C(C)c3nnnn3Cc3ccco3)cc2c1 (stereo not given),i,1.5%,1.4%,-1.5%,-120.5%,i
SMILES,KB-3-1 cytotox,MCF10A rereplic,HT1080 IDH1KD tx,HT1080NT lethal,SW480 rereplic,KB-V1 cytotox
CCOc1ccc(C=NNC(=O)c2cccc3ccccc23)cc1OCC,i,8.9%,15.0%,-0.9%,-3.6%,23.1µM*
Cc1ccccc1NC(=O)CCC(=O)N/N=C/c1cc([N+](=O)[O-])ccc1O,i,?,?,-24.1%,?,20.6µM*
COc1ccc(OC)c2sc(N(CCN(C)C)C(=O)/C=C/c3cccs3)nc12,?,?,16.4µM*,18.4µM*,?,?
Cc1ccc(-c2[nH]c3ccccc3c2C(C[N+](=O)[O-])c2ccco2)cc1 (stereo not given),i,18.4µM*,?,16.4µM*,?,20.6µM*
COc1ccc(C(=O)NCCS(=O)(=O)N2CCN(C(=O)c3ccco3)CC2)cc1,i,1.3%,4.5%,-3.0%,4.11µM*,i
CCc1ccc(-n2c(=O)c3c4c(sc3n(Cc3ccccc3C#N)c2=O)CCCC4)cc1,i,.,.,.,.,i
O=C(Nc1ccc(S(=O)(=O)NC2=NCCCCC2)cc1)c1ccc(C(F)(F)F)cc1,20.6µM*,5.1%,-10.8%,-2.2%,0.6%,20.6µM*
CN1CCC(N(C)S(=O)(=O)c2ccc(NC(=O)c3ccc(S(=O)(=O)N(C)C)cc3)cc2)CC1,i,3.3%,15.9%,5.5%,0.1%,i
C=CCc1cccc(/C=N/NC(=O)c2ccccc2OC)c1O,i,2.3%,16.4µM*,?,?,i
CN(C)c1cccc(NC(=O)c2ccco2)c1,i,21.3%,-5.0%,-2.4%,2.8%,i
Cc1cc2nc(-c3ccc[nH]c3=O)[nH]c2cc1C,i,15.8%,18.4µM*,18.4µM*,16.7%,?
COc1cccc(-c2cnc(C(O)c3ccc(C)c(F)c3)[nH]2)c1 (stereo not given),i,.,0.5%,2.2%,.,i
O=C(NC1CCCCC1)c1sc(N2CCOCC2)nc1-c1ccccc1,i,5.8µM*,14.4%,15.1%,0.3%,i
CCCc1cc(=O)[nH]c(SCCc2ccccc2)n1,?,-7.0%,0.4%,9.6%,-8.1%,16.4µM*
CCCCCCN1CCN(C2CN(Cc3cn(Cc4ccc(C)cc4)nn3)S(=O)(=O)C2)CC1 (stereo not given),i,.,23.1µM*,-21.2%,.,?
N#Cc1c(NC(=O)C2CC(c3ccccc3O)=NO2)sc2c1CCC2 (stereo not given),i,?,-7.0%,-0.3%,-38.6%,20.6µM*
COc1cc2nc(N3CCCN(C)CC3)nc(NC3CCN(C)C3)c2cc1OC (stereo not given),?,.,.,.,.,i
CC1Cc2ccccc2N1C(=O)CO/N=C/c1ccccc1OC(F)F (stereo not given),i,3.3%,-18.7%,-1.7%,16.4µM*,?
Cn1c(=O)[nH]c(=O)c2c1nc(N1CCN(CCO)CC1)n2Cc1ccccc1Cl,i,0.651µM*,-5.2%,-7.2%,-16.1%,i
CCCn1c2ccccc2c2cnn(CC(=O)NCCc3ccc(OCC)cc3)c(=O)c21,i,.,.,.,.,i
CC(C)c1ccc(NC(=O)C(C)N(c2ccccc2)S(C)(=O)=O)cc1 (stereo not given),i,.,.,.,.,i

# Screening results deposited in PubChem by National Center for Advancing Translational Sciences (NCATS).
